NPR1 antag – blocks ANP-stimulated signaling of human Npr1 receptor; HEK293 hNpr1 GloSensor cGMP, ANP-stimulated luminescence; Potency, µM (highest dose often 46.3 µM), inactives show at the highest dose activity change, negative = inhibition, usual class: inhibitors; 1.6% of 76,000 active; AID 1347048; calls by dose curve; further: on the % scale 0 is the no-effect control and ±100 the full control effect; nearly all actives have a fitted effect of over 60% in size
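HEK293 cells stably expressing human Npr1 and cGMP GloSensor pGS-40F, loaded 2 h with 2% GloSensor reagent, given compound 30 min at room temperature. Luminescence read before and 20 min after 0.1 nM hNppA.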
GPT2 inhibitor – blocks human glutamate pyruvate transaminase 2 | Q8TD30 | Recombinant GPT2, coupled pyruvate oxidase/HRP Amplex Red fluorescence | Potency, µM (series often up to 57.7 µM), for the others: at the highest dose activity change, negative = inhibition, hits mostly inhibitors | 0.25% of 100,000 active | AID 1671188; further: on the % scale 0 is the no-effect control and ±100 the full control effect; nearly all actives have a fitted effect of over 60% in size
Target sequence (Q8TD30 whole entry, looked up): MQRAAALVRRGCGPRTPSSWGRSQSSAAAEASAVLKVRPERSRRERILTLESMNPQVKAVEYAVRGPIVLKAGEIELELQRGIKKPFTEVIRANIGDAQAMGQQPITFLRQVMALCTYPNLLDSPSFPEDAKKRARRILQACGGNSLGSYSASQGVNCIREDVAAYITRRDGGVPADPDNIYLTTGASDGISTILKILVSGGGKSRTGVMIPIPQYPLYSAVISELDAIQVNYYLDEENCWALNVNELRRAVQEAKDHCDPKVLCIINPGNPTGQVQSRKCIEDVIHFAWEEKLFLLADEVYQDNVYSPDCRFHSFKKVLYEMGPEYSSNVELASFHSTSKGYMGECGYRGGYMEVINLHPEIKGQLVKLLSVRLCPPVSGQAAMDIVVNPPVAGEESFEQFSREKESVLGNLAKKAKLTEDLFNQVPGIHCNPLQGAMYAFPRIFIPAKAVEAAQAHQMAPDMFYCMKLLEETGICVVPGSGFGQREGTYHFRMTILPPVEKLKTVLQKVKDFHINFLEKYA
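Recombinant GPT2 (10ng/uL) with 250uM a-KG and 2mM L-alanine, 30 min at room temperature, in HEPES pH 7.5 buffer. Pyruvate detected by pyruvate oxidase/HRP/Amplex Red fluorescence after 30 min in the dark; AOA (50uM) as positive control.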
NIH3T3 tox – NIH 3T3 cell cytotoxicity | Potency, µM (highest dose often 96.7 µM), for the others: at the highest dose activity change, negative = cytotoxicity, most hits filed as inhibitors | 4.3% of 94,000 active | AID 1345082 | NIH 3T3 viability, CellTiter-Glo ATP luminescence, 48-72 h; further: on the % scale 0 is the no-effect control and ±100 the full control effect; nearly all actives have a fitted effect of over 55% in size
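First NIH 3T3 cells are plated at 400 cells/well; next compound is pinned in; then plates incubate 48 or 72 hr at 37 °C; finally CellTiter-Glo is added and luminescence read after 10 min.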
HEK cytotox – HEK 293 cell cytotoxicity; HEK 293 viability, ATP luminescence (CellTiter-Glo), 48-72 h; Potency, µM (top dose mostly 115 µM), without a hit: at the top dose activity change, negative = cytotoxicity, usual class: inhibitors; 6.6% of 94,000 active; AID 1345083; further: on the % scale 0 is the no-effect control and ±100 the full control effect; nearly all actives have a fitted effect of over 60% in size
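250 HEK 293 cells/well; compound by pintool; incubated 48 or 72 hr at 37 degree Celsius; CellTiter-Glo added, 10 min RT, luminescence imaged.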
FLuc inh – inhibitors of firefly (Photinus pyralis) luciferase. purified P. pyralis luciferase, luminescence, biochemical. Potency, µM (highest dose often 115 µM), hits mostly inhibitors. 2.5% of 76,000 active; further: on the % scale 0 is the no-effect control and ±100 the full control effect; nearly all actives have a fitted effect of over 65% in size
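Inhibitors were tested against purified firefly luciferase in a biochemical, low-substrate format (both substrates at 10uM) and luminescence measured with a CCD imager.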
NPR1 antag cnf – hNpr1 antagonism, confirmation assay; Potency, µM (top dose mostly 57.6 µM), for inactives: at the highest dose activity change, negative = inhibition, most hits filed as inhibitors; 76% of 1,400 active; AID 1347044; shares compounds with NPR1 antag; HEK293 hNpr1 cGMP GloSensor luminescence, ANP-stimulated; calls by dose curve; further: nearly all actives have a fitted effect of over 70% in size
NPR2 antag – hNpr2 antagonism, selectivity versus Npr1 | 67% of 1,400 active | HEK293 hNpr2 GloSensor cGMP luminescence, CNP-stimulated | Potency, µM (top dose mostly 57.6 µM), for inactives: top-dose activity change, negative = inhibition, usual class: inhibitors | AID 1347046 | shares compounds with NPR1 antag; calls by dose curve; further: nearly all actives have a fitted effect of over 70% in size
FLuc counter – FLuc enzyme inhibition, Npr1 counter-screen; shares compounds with NPR1 antag; purified FLuc enzyme, luminescence, Km substrate; Potency, µM (top dose mostly 57.6 µM), without a hit: at the top dose activity change, negative = inhibition, hits mostly inhibitors; 0.7% of 1,400 active; AID 1347047; further: 0% is about no effect
GloSensor cGMP – control cell line activity, Npr1 antagonist counter-screen; shares compounds with NPR1 antag; HEK293 GloSensor cGMP, SNP-stimulated, luminescence; Potency, µM (series often up to 57.6 µM), for the others: top-dose activity change, negative = inhibition, usual class: inhibitors; 69% of 1,400 active; calls by dose curve; further: on the % scale 0 is the no-effect control and ±100 the full control effect; nearly all actives have a fitted effect of over 70% in size
* = called active by the depositor; i = inactive; ? = inconclusive; / = no result shown; [ ] = another dose, or the depositor's remark. A selection: hits, their analogues and other compounds. The true share with any hit is near 10%. Unless noted, the call rests on the fitted dose curve; in most records, active means well fitted curve in the direction sought with a large enough effect; inconclusive means small, poorly fitted or top-dose-only effect, or another doubt; inactive means no such curve, though single readings can be large; an effect the other way counts as inactive or inconclusive. Potency means the concentration at half of the fitted maximal effect.

SMILES	NPR1 antag	GPT2 inhibitor	NIH3T3 tox	HEK cytotox	FLuc inh	NPR1 antag cnf	NPR2 antag	FLuc counter	GloSensor cGMP
CC1=C[C@@H](CNC(=O)CCCC(=O)O)[C@H](C(C)C)C[C@H]1Cc1nc2ccncc2[nH]1	-1%[70.6 µM]	-9%[88.5 µM]	-19%[174 µM]	-10%[172 µM]	i	/	/	/	/
CCOc1ccccc1C(=O)N1CCC(Cc2nc(-c3ccc(F)cc3)no2)CC1	?	i	?	?	i	/	/	/	/
O=C(CCC1CCN(S(=O)(=O)c2ccccc2)CC1)NCC1CCCCC1	-13%	-7%	-23%	?	i	/	/	/	/
CC1(CCCCc2ccccc2)COc2ccc(C(=O)NC3CC3)cc2N1 (centres undefined)	20µM*	-12%[88.5 µM]	?	?	i	35µM*	28µM*	-1%[86.2 µM]	18µM*
COc1ccc(C(=O)N2CCCN(c3cc(-c4ccc(Cl)cc4)[nH]n3)CC2)c(C)c1	3.5µM*	-25%	?	50µM*	i	9.7µM*	11µM*	0%	9.7µM*
Cc1noc(-c2cn(C3CCCN(C(=O)c4cccc5[nH]ccc45)C3)nn2)n1 (centres undefined)	-15%	i	-32%	?	?	/	/	/	/
O=C(c1ccccc1F)N1CCCC2(C1)C(=NC1CCCC1)NC(=O)N2c1cccnc1 (centres undefined)	/	-7%	-21%	i	/	/	/	/	/
Cc1cccc(-n2ncc3c2CCCC3NC(=O)CCC(F)(F)F)c1C (centres undefined)	?	-31%	-27%	?	i	24µM*	?	2%	24µM*
Fc1cccc(-n2cc(CN3CCCC4(CCOC4)C3)cn2)c1 (centres undefined)	2%	-1%	-28%	-12%	i	/	/	/	/
O=C1CN(CC(=O)N2CCC3(CC2)OCCCC3O)C(=O)N1 (centres undefined)	5%	i	1%	-2%	i	/	/	/	/
COCCN1C(=O)CCc2cc(NC(=O)c3ccccc3C)ccc21	0%	-8%	-13%	-9%	i	/	/	/	/
Cc1ccc(NC(=O)COc2ccc(-c3nnc4n3CCCC4)cc2)cc1F	-7%	3%	?	-7%	i	/	/	/	/
CCOC(=O)C1(Cc2ccc(Cl)cc2)CCN(C(=O)c2cc(C)oc2C)CC1	13µM*	i	25µM*	20µM*	i	22µM*	22µM*	-6%	19µM*
N#CC1CCN(C(=O)C2CN(c3ccccc3)C(=O)N2)CC1 (centres undefined)	17%[70.6 µM]	i	-4%[138 µM]	2%[172 µM]	i	/	/	/	/
CC1=NS(=O)(=O)N(C)C=C1C(=O)OCc1nc(-c2ccc(C(F)(F)F)cc2)no1	10µM*	i	?	40µM*	i	9.7µM*	11µM*	0%	9.7µM*
CCc1cccc2c(C(CC(=O)NCc3ccc(F)cc3)c3cccc(OC)c3OC)c[nH]c12 (centres undefined)	0%	5%	?	?	i	/	/	/	/
CN1CCC(NC[C@H]2O[C@H](Cc3cc(-c4cccc(O)c4)on3)CC[C@@H]2O)CC1	?	-1%[88.5 µM]	-2%[174 µM]	0%[172 µM]	i	?	-27%[86.2 µM]	-13%[86.2 µM]	?
CN(C)CCNC(=O)C[C@@H]1CCNC[C@@H]1Cc1cc(CN(C)Cc2ccccc2)on1	0%[70.6 µM]	3%[88.5 µM]	-3%[174 µM]	-3%[172 µM]	i	/	/	/	/
